Measured values from PubChem BioAssay AID1159580 (chemical genetic matrix, 2015).
Values joined by “and” are separate entries in the source; they are usually repeats but may differ in a detail not shown here. Equal values may be shown once. Among all 5,500 compounds or so, about 2,000 (36%) were called active. About 18% were inconclusive and are not listed. No stated cut-off is given here; in the data, active means normalized growth mostly below about 0.91 (no sharp cut-off); inconclusive means no clear call, values can overlap the other calls; inactive means mostly above about 0.92. The list shows a part of the results.

Assay: chemical genetic growth profiling, strain panel (AID 1159580);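 further: tested at 20 µM; growth read once vehicle control cultures reached saturation at 30 °C; 1 = growth at the plate median or of vehicle wells; lower values mean less growth of the strain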
Conditions: growth OD

Measured: normalized growth

C=CCc1ccccc1OCC(O)CNC(C)C (stereo unspecified)
inactive: S. cerevisiae deletion strains, locus YJR066W, strain TOR1, hits give low values 0.924 | S. cerevisiae deletion strains, locus YJR075W, strain HOC1, hits give low values 1.01 and 1 | S. cerevisiae deletion strains, locus YKL009W, strain mrt4, hits give low values 1 | S. cerevisiae deletion strains, locus YKL068W, hits give low values 1.01 | S. cerevisiae deletion strains, locus YKL085W, strain MDH1 (second series), hits give low values 1.01 | S. cerevisiae deletion strains, locus YKL085W, strain MDH1, hits give low values 1.01 | S. cerevisiae deletion strains, locus YKL160W, strain elf1, hits give low values 1 | S. cerevisiae deletion strains, locus YKL190W, strain CNB1, hits give low values 1 | S. cerevisiae deletion strains, locus YKR001C, strain vps1, hits give low values 1.03 | S. cerevisiae deletion strains, locus YKR026C, strain gcn3, hits give low values 0.988 | S. cerevisiae deletion strains, locus YKR091W, strain srl3, hits give low values 0.997 | S. cerevisiae deletion strains, locus YLL001W, strain dnm1, hits give low values 1.01 | S. cerevisiae deletion strains, locus YLL026W, hits give low values 0.991 | S. cerevisiae deletion strains, locus YLL041C, strain sdh2, hits give low values 0.992 | S. cerevisiae deletion strains, locus YLR027C, strain aat2, hits give low values 0.99 | S. cerevisiae deletion strains, locus YLR039C, strain RIC1, hits give low values 1.06 | S. cerevisiae deletion strains, locus YLR058C, strain SHM2, hits give low values 1.01 | S. cerevisiae deletion strains, locus YLR102C, strain apc9, hits give low values 1.01 | S. cerevisiae deletion strains, locus YLR113W, strain HOG1, hits give low values 0.983 | S. cerevisiae deletion strains, locus YLR221C, strain rsa3, hits give low values 0.992 | S. cerevisiae deletion strains, locus YLR258W, strain gsy2, hits give low values 0.99 | S. cerevisiae deletion strains, locus YLR262C, strain YPT6 (second series), hits give low values 1.02 | S. cerevisiae deletion strains, locus YLR262C, strain YPT6, hits give low values 1.06 | S. cerevisiae deletion strains, locus YLR268W, strain sec22, hits give low values 1.03 | S. cerevisiae deletion strains, locus YLR320W, strain mms22, hits give low values 0.994 | S. cerevisiae deletion strains, locus YLR330W, strain CHS5, hits give low values 0.988 | S. cerevisiae deletion strains, locus YLR342W, strain FKS1 (second series), hits give low values 0.974 | S. cerevisiae deletion strains, locus YLR342W, strain FKS1, hits give low values 0.995 | S. cerevisiae deletion strains, locus YLR357W, strain rsc2, hits give low values 0.967 | S. cerevisiae deletion strains, locus YLR370C, strain arc18, hits give low values 1.01 | S. cerevisiae deletion strains, locus YLR371W, strain rom2, hits give low values 1.01 | S. cerevisiae deletion strains, locus YLR384C, strain iki3, hits give low values 0.997 | S. cerevisiae deletion strains, locus YLR418C, strain cdc73, hits give low values 1.04 | S. cerevisiae deletion strains, locus YML016C, strain PPZ1, hits give low values 1 | S. cerevisiae deletion strains, locus YML032C, strain rad52, hits give low values 1.01 | S. cerevisiae deletion strains, locus YML120C, strain ndi1, hits give low values 0.994 | S. cerevisiae deletion strains, locus YML124C, strain tub3, hits give low values 1.01 | S. cerevisiae deletion strains, locus YMR058W, strain fet3, hits give low values 1 | S. cerevisiae deletion strains, locus YMR078C, strain ctf18, hits give low values 1.01 | S. cerevisiae deletion strains, locus YMR125W, strain sto1, hits give low values 0.993 | S. cerevisiae deletion strains, locus YMR129W, hits give low values 1 | S. cerevisiae deletion strains, locus YMR205C, strain PFK2, hits give low values 0.98 | S. cerevisiae deletion strains, locus YMR223W, strain ubp8, hits give low values 1 | S. cerevisiae deletion strains, locus YMR231W, strain pep5, hits give low values 0.995 | S. cerevisiae deletion strains, locus YMR263W, strain SAP30, hits give low values 1.01 | S. cerevisiae deletion strains, locus YMR307W, strain GAS1, hits give low values 1.02 | S. cerevisiae deletion strains, locus YNL067W, strain RPL9B, hits give low values 1.01 | S. cerevisiae deletion strains, locus YNL071W, strain lat1, hits give low values 1 | S. cerevisiae deletion strains, locus YNL128W, strain TEP1, hits give low values 1.01 and 0.998 | S. cerevisiae deletion strains, locus YNL153C, strain GIM3, hits give low values 1 | S. cerevisiae deletion strains, locus YNL175C, strain NOP13, hits give low values 0.973 | S. cerevisiae deletion strains, locus YNL183C, strain NPR1, hits give low values 0.924 | S. cerevisiae deletion strains, locus YNL209W, strain ssb2, hits give low values 1.01 | S. cerevisiae deletion strains, locus YNL224C, strain SQS1, hits give low values 0.972 | S. cerevisiae deletion strains, locus YNL233W, strain BNI4, hits give low values 0.982 | S. cerevisiae deletion strains, locus YNL248C, strain rpa49, hits give low values 1.01 | S. cerevisiae deletion strains, locus YNL250W, strain rad50, hits give low values 1.01 | S. cerevisiae deletion strains, locus YNL271C, strain bni1, hits give low values 1.01 | S. cerevisiae deletion strains, locus YNL298W, strain CLA4, hits give low values 1.02 | S. cerevisiae deletion strains, locus YNL307C, strain MCK1, hits give low values 1.03 | S. cerevisiae deletion strains, locus YNL322C, strain KRE1 (second series), hits give low values 0.991 | S. cerevisiae deletion strains, locus YNL322C, strain KRE1, hits give low values 1 | S. cerevisiae deletion strains, locus YNR049C, strain mso1, hits give low values 0.988 | S. cerevisiae deletion strains, locus YNR052C, strain pop2, hits give low values 1.01 | S. cerevisiae deletion strains, locus YOL006C, strain TOP1, hits give low values 1.05 | S. cerevisiae deletion strains, locus YOL012C, strain htz1 0.911 | S. cerevisiae deletion strains, locus YOL147C, strain pex11, hits give low values 1.01 | S. cerevisiae deletion strains, locus YOR001W, strain rrp6, hits give low values 0.997 | S. cerevisiae deletion strains, locus YOR061W, strain CKA2, hits give low values 1.01 | S. cerevisiae deletion strains, locus YOR069W, strain VPS5, hits give low values 1.01 | S. cerevisiae deletion strains, locus YOR070C, strain gyp1, hits give low values 0.997 | S. cerevisiae deletion strains, locus YOR080W, strain dia2, hits give low values 0.993 | S. cerevisiae deletion strains, locus YOR083W, strain WHI5 (second series), hits give low values 0.978 | S. cerevisiae deletion strains, locus YOR083W, strain WHI5, hits give low values 1.01 | S. cerevisiae deletion strains, locus YOR106W, strain vam3, hits give low values 1.05 | S. cerevisiae deletion strains, locus YOR136W, strain idh2, hits give low values 1 | S. cerevisiae deletion strains, locus YOR144C, strain elg1, hits give low values 1 | S. cerevisiae deletion strains, locus YOR184W, strain ser1, hits give low values 1.03 | S. cerevisiae deletion strains, locus YOR231W, strain MKK1, hits give low values 0.983 | S. cerevisiae deletion strains, locus YOR265W, strain rbl2, hits give low values 1 | S. cerevisiae deletion strains, locus YOR270C, strain vph1, hits give low values 1.07 | S. cerevisiae deletion strains, locus YOR290C, strain snf2, hits give low values 0.923 | S. cerevisiae deletion strains, locus YOR316C, strain cot1, hits give low values 1.01 | S. cerevisiae deletion strains, locus YPL051W, strain arl3, hits give low values 1.01 | S. cerevisiae deletion strains, locus YPL055C, strain LGE1, hits give low values 1 | S. cerevisiae deletion strains, locus YPL078C, strain atp4, hits give low values 1.01 | S. cerevisiae deletion strains, locus YPL106C, strain sse1, hits give low values 0.987 | S. cerevisiae deletion strains, locus YPL240C, strain hsp82, hits give low values 1.01 | S. cerevisiae deletion strains, locus YPL241C, strain CIN2, hits give low values 0.997 | S. cerevisiae deletion strains, locus YPL256C, strain CLN2, hits give low values 0.981 | S. cerevisiae deletion strains, locus YPR119W, strain clb2, hits give low values 1.01 | S. cerevisiae deletion strains, locus YPR141C, strain kar3, hits give low values 1.02 | S. cerevisiae deletion strains, locus YPR163C, strain tif3, hits give low values 1.01 | S. cerevisiae deletion strains, locus YPR167C, strain met16, hits give low values 1.01 | S. cerevisiae deletion strains, strain wtn01, hits give low values 1.01 | S. cerevisiae strains, strain wild type, hits give low values 1
